In the supplement of paper PMC10849652 one finds log2 fold change data, which are given here for 22 targets.

About 8,800 targets were measured; listed, in parts, are those with a hit and a random draw of the rest. About 0.5% of all pairs of compound and target were hits. Unmarked numbers belong to inactive results.

UniProt P27708, sequence (P27708 whole entry, looked up): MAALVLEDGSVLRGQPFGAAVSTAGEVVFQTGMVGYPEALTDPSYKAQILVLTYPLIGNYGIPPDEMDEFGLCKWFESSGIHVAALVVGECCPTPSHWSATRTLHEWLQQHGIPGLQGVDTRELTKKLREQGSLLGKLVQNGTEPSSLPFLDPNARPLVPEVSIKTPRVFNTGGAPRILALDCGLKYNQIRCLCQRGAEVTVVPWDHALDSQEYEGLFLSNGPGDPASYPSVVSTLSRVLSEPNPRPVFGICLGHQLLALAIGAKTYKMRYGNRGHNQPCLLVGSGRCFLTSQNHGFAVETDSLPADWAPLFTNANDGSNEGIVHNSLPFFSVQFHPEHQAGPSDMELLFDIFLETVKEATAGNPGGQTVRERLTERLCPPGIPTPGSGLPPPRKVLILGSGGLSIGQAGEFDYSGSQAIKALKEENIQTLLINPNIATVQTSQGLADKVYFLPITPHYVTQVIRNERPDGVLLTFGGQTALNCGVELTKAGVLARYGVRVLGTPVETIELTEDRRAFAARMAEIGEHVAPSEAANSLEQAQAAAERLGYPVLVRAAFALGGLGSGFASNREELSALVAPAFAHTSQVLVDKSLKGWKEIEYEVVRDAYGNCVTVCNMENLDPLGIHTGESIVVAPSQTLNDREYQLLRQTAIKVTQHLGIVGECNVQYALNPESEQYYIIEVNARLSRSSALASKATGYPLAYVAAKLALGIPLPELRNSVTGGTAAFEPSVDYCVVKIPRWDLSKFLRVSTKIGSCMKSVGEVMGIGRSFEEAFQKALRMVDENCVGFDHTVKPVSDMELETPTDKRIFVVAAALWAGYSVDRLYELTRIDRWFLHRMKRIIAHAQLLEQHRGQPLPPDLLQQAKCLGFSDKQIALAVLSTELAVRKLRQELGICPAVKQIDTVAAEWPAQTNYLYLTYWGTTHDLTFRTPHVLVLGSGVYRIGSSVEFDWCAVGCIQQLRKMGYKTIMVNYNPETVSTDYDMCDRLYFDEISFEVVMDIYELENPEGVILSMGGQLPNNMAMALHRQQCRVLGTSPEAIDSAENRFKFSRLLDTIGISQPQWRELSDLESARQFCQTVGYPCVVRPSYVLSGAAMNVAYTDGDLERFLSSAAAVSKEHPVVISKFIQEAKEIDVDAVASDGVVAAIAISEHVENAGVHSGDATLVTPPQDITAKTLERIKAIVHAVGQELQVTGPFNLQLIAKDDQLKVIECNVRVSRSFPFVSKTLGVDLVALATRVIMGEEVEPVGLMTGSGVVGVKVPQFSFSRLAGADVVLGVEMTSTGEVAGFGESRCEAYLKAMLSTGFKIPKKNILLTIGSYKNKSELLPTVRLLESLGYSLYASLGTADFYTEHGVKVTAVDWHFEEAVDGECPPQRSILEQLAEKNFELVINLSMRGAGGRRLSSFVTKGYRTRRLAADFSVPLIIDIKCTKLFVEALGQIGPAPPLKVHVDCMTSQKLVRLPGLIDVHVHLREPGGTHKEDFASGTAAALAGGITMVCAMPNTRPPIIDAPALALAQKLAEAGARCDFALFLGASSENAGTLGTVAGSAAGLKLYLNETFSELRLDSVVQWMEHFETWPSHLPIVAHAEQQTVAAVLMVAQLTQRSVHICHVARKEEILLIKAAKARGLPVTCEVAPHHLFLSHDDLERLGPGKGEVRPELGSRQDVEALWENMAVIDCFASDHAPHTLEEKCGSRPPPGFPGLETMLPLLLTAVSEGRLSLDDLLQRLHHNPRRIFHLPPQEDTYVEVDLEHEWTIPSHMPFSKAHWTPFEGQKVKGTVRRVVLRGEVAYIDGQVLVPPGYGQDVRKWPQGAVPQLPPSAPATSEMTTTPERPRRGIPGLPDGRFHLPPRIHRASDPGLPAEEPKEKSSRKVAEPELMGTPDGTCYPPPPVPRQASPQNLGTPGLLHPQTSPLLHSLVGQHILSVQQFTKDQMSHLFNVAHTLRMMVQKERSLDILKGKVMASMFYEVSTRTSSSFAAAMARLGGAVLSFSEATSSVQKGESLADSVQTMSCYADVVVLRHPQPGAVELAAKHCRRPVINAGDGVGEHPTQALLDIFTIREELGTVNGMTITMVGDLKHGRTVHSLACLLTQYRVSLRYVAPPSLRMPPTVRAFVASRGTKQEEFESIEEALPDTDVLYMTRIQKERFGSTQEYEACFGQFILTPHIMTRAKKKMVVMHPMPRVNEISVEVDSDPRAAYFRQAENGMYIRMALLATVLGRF
UniProt Q86WR0, sequence (Q86WR0 whole entry, looked up): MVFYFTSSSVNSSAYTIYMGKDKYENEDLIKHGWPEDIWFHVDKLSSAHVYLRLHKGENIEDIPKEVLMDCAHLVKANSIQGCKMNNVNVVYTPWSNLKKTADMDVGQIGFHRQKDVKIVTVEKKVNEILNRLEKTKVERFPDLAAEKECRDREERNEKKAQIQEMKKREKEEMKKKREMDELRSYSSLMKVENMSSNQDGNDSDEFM
UniProt Q8TDI0, sequence (Q8TDI0 whole entry, looked up): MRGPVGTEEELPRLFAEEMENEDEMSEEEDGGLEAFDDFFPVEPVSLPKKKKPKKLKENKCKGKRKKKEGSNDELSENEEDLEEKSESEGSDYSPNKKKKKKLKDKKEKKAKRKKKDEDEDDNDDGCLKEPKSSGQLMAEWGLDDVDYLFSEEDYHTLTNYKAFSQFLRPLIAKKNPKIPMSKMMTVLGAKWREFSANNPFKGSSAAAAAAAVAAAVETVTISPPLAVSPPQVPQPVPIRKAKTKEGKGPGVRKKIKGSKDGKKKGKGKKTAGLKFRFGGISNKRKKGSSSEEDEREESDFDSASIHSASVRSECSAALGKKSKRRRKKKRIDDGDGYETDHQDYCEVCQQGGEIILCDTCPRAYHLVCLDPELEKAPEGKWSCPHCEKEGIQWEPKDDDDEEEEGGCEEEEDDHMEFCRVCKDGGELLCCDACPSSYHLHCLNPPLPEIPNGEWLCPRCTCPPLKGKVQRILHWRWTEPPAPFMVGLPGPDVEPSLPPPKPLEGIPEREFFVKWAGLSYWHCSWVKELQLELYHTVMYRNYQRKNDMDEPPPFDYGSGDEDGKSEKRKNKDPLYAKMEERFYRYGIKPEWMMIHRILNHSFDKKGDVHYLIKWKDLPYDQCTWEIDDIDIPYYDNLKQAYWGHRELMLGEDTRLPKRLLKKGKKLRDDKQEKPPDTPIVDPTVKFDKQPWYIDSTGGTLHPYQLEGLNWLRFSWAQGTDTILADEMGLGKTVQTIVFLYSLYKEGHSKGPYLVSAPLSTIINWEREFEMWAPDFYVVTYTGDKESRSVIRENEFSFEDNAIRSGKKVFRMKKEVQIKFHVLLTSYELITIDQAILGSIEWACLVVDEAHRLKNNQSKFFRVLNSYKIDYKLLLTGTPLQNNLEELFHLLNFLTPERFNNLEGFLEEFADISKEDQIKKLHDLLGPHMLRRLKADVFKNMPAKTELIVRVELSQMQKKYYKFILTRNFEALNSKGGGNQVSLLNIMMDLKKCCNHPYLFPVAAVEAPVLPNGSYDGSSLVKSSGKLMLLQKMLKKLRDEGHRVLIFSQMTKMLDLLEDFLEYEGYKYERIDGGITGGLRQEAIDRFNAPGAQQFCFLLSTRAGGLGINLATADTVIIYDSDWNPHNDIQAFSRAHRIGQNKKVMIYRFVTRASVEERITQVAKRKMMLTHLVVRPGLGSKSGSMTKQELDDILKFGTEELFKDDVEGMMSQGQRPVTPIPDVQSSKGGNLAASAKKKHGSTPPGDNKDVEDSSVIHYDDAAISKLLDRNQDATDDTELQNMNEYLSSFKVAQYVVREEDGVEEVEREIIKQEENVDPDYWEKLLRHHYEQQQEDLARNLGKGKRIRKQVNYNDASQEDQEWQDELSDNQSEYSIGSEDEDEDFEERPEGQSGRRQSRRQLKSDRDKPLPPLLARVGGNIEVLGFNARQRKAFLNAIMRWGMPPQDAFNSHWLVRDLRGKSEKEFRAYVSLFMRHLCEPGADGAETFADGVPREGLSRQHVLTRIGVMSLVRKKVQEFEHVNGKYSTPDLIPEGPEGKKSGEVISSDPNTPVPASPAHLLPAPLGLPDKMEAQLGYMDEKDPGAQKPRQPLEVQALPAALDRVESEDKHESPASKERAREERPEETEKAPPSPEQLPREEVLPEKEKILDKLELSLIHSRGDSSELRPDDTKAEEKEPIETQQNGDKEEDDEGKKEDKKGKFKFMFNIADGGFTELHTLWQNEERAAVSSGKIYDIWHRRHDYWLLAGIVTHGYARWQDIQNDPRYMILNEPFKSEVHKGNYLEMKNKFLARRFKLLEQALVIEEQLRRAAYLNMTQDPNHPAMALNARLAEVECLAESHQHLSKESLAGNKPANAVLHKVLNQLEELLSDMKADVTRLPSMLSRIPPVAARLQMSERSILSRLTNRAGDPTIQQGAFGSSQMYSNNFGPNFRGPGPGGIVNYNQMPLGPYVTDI
UniProt P24863, sequence (P24863 whole entry, looked up): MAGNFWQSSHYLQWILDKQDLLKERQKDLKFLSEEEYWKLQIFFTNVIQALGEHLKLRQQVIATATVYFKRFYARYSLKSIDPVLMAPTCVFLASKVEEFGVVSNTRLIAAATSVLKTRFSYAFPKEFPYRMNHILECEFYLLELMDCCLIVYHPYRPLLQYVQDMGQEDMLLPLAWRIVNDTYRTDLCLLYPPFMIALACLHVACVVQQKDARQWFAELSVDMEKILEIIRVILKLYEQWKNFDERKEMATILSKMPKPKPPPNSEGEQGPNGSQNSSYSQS
UniProt Q9Y6H1, sequence (Q9Y6H1 whole entry, looked up): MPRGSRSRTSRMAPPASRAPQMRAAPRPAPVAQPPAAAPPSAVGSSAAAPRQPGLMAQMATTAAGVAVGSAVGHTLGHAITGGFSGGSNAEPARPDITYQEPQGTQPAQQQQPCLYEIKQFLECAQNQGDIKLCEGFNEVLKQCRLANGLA
UniProt Q12981, sequence (Q12981 whole entry, looked up): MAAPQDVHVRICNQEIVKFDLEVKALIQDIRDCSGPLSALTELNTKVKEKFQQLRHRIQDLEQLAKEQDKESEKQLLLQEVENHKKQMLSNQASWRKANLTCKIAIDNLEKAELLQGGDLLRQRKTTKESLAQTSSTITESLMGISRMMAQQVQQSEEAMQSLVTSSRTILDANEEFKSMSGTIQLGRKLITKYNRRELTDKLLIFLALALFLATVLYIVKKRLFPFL

Compound in the test: COc1cc2nc(-c3cc(F)ccc3O)nc(N[C@@H]3CNC[C@H]3C(C)(C)O)c2cc1OC
The test can be described thus: log2 fold change, soluble protein after heating vs DMSO (PISA); higher = thermal stabilisation; K562 lysate, 10 uM; active = over 0.2 and 3.5 SD of the protein, either way, in both replicates (recomputed). Summed up: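 Dounce homogenisation of K562 pellets in PBS pH 7.4 with 1 mM MgCl2 produced a crude extract, used at 1 mg/mL protein. Exposure to 10 μM compound lasted 30 min, and aliquots were then heated for 3 min across 48°C-58°C, pooled and brought to 0.5% NP-40 at 4°C. The supernatant after 21,000xg for 90 min was quantified by TMTpro 16plex LC-MS/MS with channel sums equalised. Duplicate values are given as log-two fold change in thermal stability relative to solvent controls.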
Regarding BRD4 (UniProt O60885), the log2 fold change was -0.03.

On to CAMKK1 isoform 2 (UniProt Q8N5S9), for which the log2 fold change was -0.048.

Take ATG13 isoform 2 (UniProt O75143): the log2 fold change was 0.017. As for ATAD1 (UniProt Q8NBU5), the log2 fold change is 0.039.

For the target BSDC1 (UniProt Q9NW68), the log2 fold change was -0.031.

For the target ATP5PF isoform 2 (UniProt P18859), the log2 fold change was 0.01. With CAD (UniProt P27708), the log2 fold change is -0.015.

As for CHCHD2 (UniProt Q9Y6H1), the log2 fold change was -0.033. In the case of CHCHD4 isoform 2 (UniProt Q8N4Q1) it was 0.016; in that of CCNC (UniProt P24863), -0.05; in that of CELF2 isoform 3 (UniProt O95319), -0.079.

Consider CEP120 (UniProt Q8N960), for which the log2 fold change is 0.038.

Take CCDC25 (UniProt Q86WR0): the log2 fold change was -0.005. Consider CELF1 isoform 4 (UniProt Q92879), for which the log2 fold change was -0.026.

With BNIP1 (UniProt Q12981), the log2 fold change was 0.004. As to CHD5 (UniProt Q8TDI0), the log2 fold change was -0.009. As to ATP2B4 (UniProt P23634), the log2 fold change was 0.009.

Turning to CANX isoform 2 (UniProt P27824), the log2 fold change is 0.023. As for BCKDK (UniProt O14874), the log2 fold change was -0.027. In the case of CCAR2 (UniProt Q8N163) it was 0; in that of CDC40 (UniProt O60508), 0.034. CDK5RAP2 (UniProt Q96SN8): the log2 fold change is -0.144.
